# Sampled rows, rich in hits. Any-hit rate of the full collection: about 2.3%.
# CHO-K1 Ca antag = nonselective inhibitor or artifact in parental CHO-K1 cells; 360,000 tested, 0.6% active; inhibition, % at 3 µM; ATP-induced calcium, Fluo-8 fluorescence;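 active = inhibition above a per-plate cutoff, the plate's mean sample inhibition plus 3 SD, cut at about 24% in these data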;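 note: 0% = DMSO plus EC80 ATP and 100% = DMSO alone without ATP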
# CHO-K1 Ca PAM = M1 PAM counterscreen hit in parental CHO-K1 cells | 360,000 tested, 0.02% active | activation, % at 3 µM | ATP EC20, Fluo-8 calcium fluorescence; 0% at ATP EC20, 100% at ATP max | AID 602247;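 active = activation above the run cutoff, the mean activation of all test compounds plus 3 SD, cut at about 40% in these data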;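 note: peak over basal fluorescence ratio in a 140 s read after ATP addition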
# M1 ag = agonists of human M1 muscarinic receptor; P11229; CHO-K1 hM1, Fluo-8 calcium fluorescence, agonist mode; 0% DMSO, 100% acetylcholine EC100; activation, % at 3 µM; 360,000 tested, 0.33% active; AID 588814;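 active = activation above the run's mean compound activation plus 3 SD, cut at about 16% in these data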;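 note: peak over basal fluorescence ratio within a 140 s kinetic read after compound addition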
# Target sequence (P11229 whole entry, looked up): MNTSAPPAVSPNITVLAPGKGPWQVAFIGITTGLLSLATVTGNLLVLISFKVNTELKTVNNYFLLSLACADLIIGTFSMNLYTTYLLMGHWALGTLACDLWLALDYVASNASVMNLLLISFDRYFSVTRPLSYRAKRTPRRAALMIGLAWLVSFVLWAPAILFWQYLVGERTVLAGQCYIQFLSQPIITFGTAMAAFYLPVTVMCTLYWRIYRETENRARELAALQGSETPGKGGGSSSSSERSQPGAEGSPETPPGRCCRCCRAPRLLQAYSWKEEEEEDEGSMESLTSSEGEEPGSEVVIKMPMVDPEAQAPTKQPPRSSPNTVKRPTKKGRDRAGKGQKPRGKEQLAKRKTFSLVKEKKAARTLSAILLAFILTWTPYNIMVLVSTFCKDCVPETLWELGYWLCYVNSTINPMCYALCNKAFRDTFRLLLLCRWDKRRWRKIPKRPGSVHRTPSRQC
# M1 antag = blocks human M1 muscarinic receptor | AID 588852 | inhibition, % at 3 µM | 360,000 tested, 1.3% active | CHO-K1 hM1, Fluo-8 calcium fluorescence, ACh EC80 antagonist;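 active = percent inhibition above its own plate's cutoff, namely the mean of that plate's compound wells plus 3 SD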;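 note: peak over basal fluorescence ratio during 140 s after agonist addition; 0% = ACh EC80 plus DMSO and 100% = DMSO alone without agonist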
# M1 ag parental = nonselective activator or artifact in parental CHO-K1 cells. Fluo-8 calcium fluorescence; scaled to maximal ATP response, vehicle zero. activation, % at 3 µM. 360,000 tested, 0.48% active; in the data active = activation above about 15%;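 note: untransfected CHO-K1 host cells lacking M1 receptor as counterscreen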
# CHRM1 PAM = human CHRM1 positive allosteric modulation | P11229 | CHO-K1 hM1, Fluo-8 calcium fluorescence, ACh EC20; 0% = ACh EC20, 100% = maximal ACh | activation, % at 3 µM | 360,000 tested, 0.088% active; in the data active = activation above about 19%, passing the limit was not always enough
# * = called active by the depositor; nt = not tested or not shown.
SMILES,CHO-K1 Ca antag,CHO-K1 Ca PAM,M1 ag,M1 antag,M1 ag parental,CHRM1 PAM
Cc1c(C(=O)NCC2COc3ccccc3O2)oc2ccc(S(=O)(=O)N3CC(C)CC(C)C3)cc12 (centres undefined),4,-11,-4,14,0,-9
COc1cc(/C=N/OCC(=O)Nc2cc(C)on2)ccc1OCc1ccccc1,10,3,-4,4,20*,2
O=C(c1ccc(-n2cncn2)c2ccoc12)N1CCOCC1,-3,10,-3,-8,0,6
COc1ccc2ccccc2c1-c1sc(Nc2ccccc2)n[n+]1-c1ccc(F)cc1,-9,-3,7,28,16*,-20
CCCc1c(O)nc(SCCN(CCC)CCC)[nH]c1=O,27*,-9,-6,8,0,-1
O=C(CCS(=O)(=O)c1ccc(Cl)cc1)NCCN1C(=O)S/C(=C\c2ccccc2F)C1=O,13,-7,-4,15,13,-12
CCCOc1ccc(C(=O)NCC(c2cccs2)N(C)C)cc1 (centres undefined),9,1,-13,9,0,-21
O=C1Nc2ccc(Br)cc2/C1=C/C(=O)c1ccc2c(c1)OCO2,12,-1,10,15,2,8
CC1=C(C(=O)N2CCOCC2)CC(CC(=O)NC2CCCC2)C(=O)N1CCCN1CCCC1=O (centres undefined),-13,9,-4,-12,1,6
CN(Cc1ccccc1)S(=O)(=O)c1ccc(N2CCOCC2)nc1,-12,18,-4,3,8,1
CC(C)c1c(C(=O)N/N=C/c2ccc(C(F)(F)F)cc2)nnn1-c1nonc1N,-20,36,21*,-18,12,21
Cc1ccc(C(C(=O)NC2CCCCC2)N2CCCC2)cc1 (centres undefined),-9,28,-6,-7,1,-22
COC(=O)c1cc(CSc2nc3ccccc3c(=O)n2C)oc1C,15,-5,-5,67*,14,-31
Cc1ccccc1-n1c(=O)cc(N2CCc3ccccc3C2)[nH]c1=O,5,13,-4,-1,18*,4
C/C(=N/NC(=O)c1cccs1)c1ccc(N2CCOCC2)cc1,25*,-6,-2,21,0,-12
CC(C)(C)n1nc2c(c1NC(=O)COc1ccc(F)cc1)CS(=O)(=O)C2,1,2,-2,-9,1,5
CCOC(=O)C1=C[C@@H](C2CCCCC2)N(S(=O)(=O)c2ccc([N+](=O)[O-])cc2)[C@H]1c1ccccc1,27*,4,-1,22,1,-8
CCCN(CCC)CCOc1cc(C)ccc1C(C)C,-5,19,-14,34,1,-27
O=C(Nc1ccc2c(c1)OCO2)c1ccc2sc([C@H]3C[C@H](O)[C@@H](CO)O3)nc2c1,-4,12,3,-24,0,28*
CCc1c(C)sc(NC(=O)c2cc(-c3ccc(O)cc3)on2)c1C#N,33*,-11,-2,-6,0,0
OC(CN1CCCCCC1)CN(c1ccccc1)c1ccccc1 (centres undefined),4,13,-8,38*,2,-26
COc1cc(OC)cc(C(=O)Nc2cccc3cccnc23)c1,3,-3,-4,-6,-1,7
COc1ccccc1N(C)S(=O)(=O)c1ccc(C(=O)N2CCCc3ccccc32)cc1,4,5,-3,15,16*,-12
C=CCSC(=S)NC1CCS(=O)(=O)C1 (centres undefined),-6,14,-7,-2,0,-2
O=C(Nc1cccc(Cl)c1)Nc1cccc(Cl)c1,21,6,5,15,13,-7
SMILES,CHO-K1 Ca antag,CHO-K1 Ca PAM,M1 ag,M1 antag,M1 ag parental,CHRM1 PAM
Cn1c(=S)c2[nH]c(SCCN3CCCC3)nc2n(C)c1=O,-8,13,-2,-22,0,21
COc1ccc(NC(=S)N(CCCN2CCCC2)Cc2cccs2)cc1,-16,17,-8,55*,1,-23
O=C(NP(=O)(N1CCCC1)N1CCCC1)C1=C(N2CCOCC2)/C(=C/c2cccc([N+](=O)[O-])c2)CC1,7,8,-6,-4,17*,3
CC(NC(=O)c1ccco1)C(c1cccs1)N1CCN(c2ccc(F)cc2)CC1 (centres undefined),-5,14,-9,51*,3,-18
COc1cccc(C(=O)NCC(c2ccc3c(c2)OCO3)N2CCN(c3ccc(F)cc3)CC2)c1 (centres undefined),0,-12,-7,28*,1,-26
CCc1ccc(NC(=O)C2CCN(S(=O)(=O)c3ccc4c(c3)NC(=O)C(C)S4)CC2)cc1 (centres undefined),11,4,-2,55*,6,-19
COc1ccccc1C(=O)NCC(=O)N1CCN(C/C=C/c2ccccc2)CC1,-12,8,22*,-2,0,1
CCOC(=O)c1cc2sccc2n1CC(=O)OC(C)C,-27,-10,-4,-50,-1,19*
CCCCn1c(-c2ccc([N+](=O)[O-])cc2)n[nH]c1=S,8,19,-6,98*,0,-22
COc1ccc(C(C)=O)c(OCC(=O)NCCC2=CCCCC2)c1,5,2,2,-9,4,8
N#Cc1cc([N+](=O)[O-])ccc1N1CCN(c2ccccc2O)CC1,-9,-8,-4,9,13,-5
C=CC[C@@H](CC(=O)N[C@@H](CO)Cc1ccccc1)C(=O)NCCOC(=O)[C@@H](CC=C)Cc1ccc(F)cc1,24*,-14,0,-8,0,7
COC(=O)c1ccc(CN2CCCC(CNC(=O)Cc3ccc(OC)cc3)C2)cc1 (centres undefined),-13,6,30*,14,1,-6
COc1ccc(C(C)(O)c2nc(-c3ccncc3)cs2)cc1 (centres undefined),1,-8,2,0,5,-2
O=c1c(Cl)c(Cl)cnn1Cc1nnc(-c2ccccc2Br)o1,95*,-7,86*,94*,71*,-35
O=c1c2ccc([N+](=O)[O-])cc2ncn1CCOc1ccccc1,4,-1,-1,36*,6,-12
O=[N+]([O-])c1cccc(S(=O)(=O)NCCCn2ccnc2)c1,16,-17,-10,-4,-1,4
Cc1nn(-c2ccccc2)c2ncc(C(=O)c3cc(Cl)ccc3O)cc12,-7,6,-4,-1,0,7
Cn1c2ccccc2c2nnc(SCC(=O)NCc3ccoc3)nc21,-26,15,-7,-1,1,9
CC[C@]1(C(=O)OC)[C@H]2C(=O)N(C)C(=O)[C@H]2[C@H]2CN=C(SC)N21,-2,10,-3,-9,0,7
Cc1ccccc1Cn1c(C)c(C(=O)NCc2cccc(Cl)c2)sc1=O,-11,14,0,-8,2,7
O=C(O)C(Cc1c[nH]c2ccccc12)N1CCS(=O)(=O)CC1 (centres undefined),-6,14,-5,-11,0,11
